Laboratory results: PubChem BioAssay AID1159580 (chemical genetic matrix, 2015)
The whole screen tested about 5,500 compounds, of which about 2,000 (36%) were called active. Not shown: some 18% with an inconclusive outcome. Cut-off read from the data, not from the text of the source: active = normalized growth mostly below about 0.91 (no sharp cut-off); inconclusive = no clear call, values can overlap the other calls; inactive = mostly above about 0.92. The list shows a part of the results.

Test: chemical genetic growth profiling, strain panel (AID 1159580);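 note: tested at 20 µM; growth read once vehicle control cultures reached saturation at 30 °C; 1 = growth at the plate median or of vehicle wells; lower values mean less growth of the strain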
Details: growth OD

Measured: normalized growth

CC(C)NCC(O)c1ccc2ccccc2c1 (stereo not drawn)
inactive: S. cerevisiae deletion strains, locus YJR066W, strain TOR1, stronger effect = lower value 0.936 | S. cerevisiae deletion strains, locus YJR075W, strain HOC1, stronger effect = lower value 1.02 | S. cerevisiae deletion strains, locus YKL009W, strain mrt4, stronger effect = lower value 0.998 | S. cerevisiae deletion strains, locus YKL068W, stronger effect = lower value 0.997 | S. cerevisiae deletion strains, locus YKL085W, strain MDH1 (second series), stronger effect = lower value 0.996 | S. cerevisiae deletion strains, locus YKL085W, strain MDH1, stronger effect = lower value 0.996 | S. cerevisiae deletion strains, locus YKL160W, strain elf1, stronger effect = lower value 0.994 | S. cerevisiae deletion strains, locus YKR001C, strain vps1, stronger effect = lower value 1.03 | S. cerevisiae deletion strains, locus YKR026C, strain gcn3, stronger effect = lower value 1 | S. cerevisiae deletion strains, locus YKR091W, strain srl3, stronger effect = lower value 1 | S. cerevisiae deletion strains, locus YLL001W, strain dnm1, stronger effect = lower value 1 | S. cerevisiae deletion strains, locus YLL026W, stronger effect = lower value 0.998 | S. cerevisiae deletion strains, locus YLL041C, strain sdh2, stronger effect = lower value 0.998 | S. cerevisiae deletion strains, locus YLR027C, strain aat2, stronger effect = lower value 1 | S. cerevisiae deletion strains, locus YLR039C, strain RIC1, stronger effect = lower value 1.04 | S. cerevisiae deletion strains, locus YLR058C, strain SHM2, stronger effect = lower value 1.01 | S. cerevisiae deletion strains, locus YLR102C, strain apc9, stronger effect = lower value 0.988 | S. cerevisiae deletion strains, locus YLR113W, strain HOG1, stronger effect = lower value 1.05 | S. cerevisiae deletion strains, locus YLR221C, strain rsa3, stronger effect = lower value 1.02 | S. cerevisiae deletion strains, locus YLR258W, strain gsy2, stronger effect = lower value 0.996 | S. cerevisiae deletion strains, locus YLR262C, strain YPT6 (second series), stronger effect = lower value 0.984 | S. cerevisiae deletion strains, locus YLR262C, strain YPT6, stronger effect = lower value 1.07 | S. cerevisiae deletion strains, locus YLR268W, strain sec22, stronger effect = lower value 0.989 | S. cerevisiae deletion strains, locus YLR320W, strain mms22, stronger effect = lower value 1.01 | S. cerevisiae deletion strains, locus YLR330W, strain CHS5, stronger effect = lower value 1.01 | S. cerevisiae deletion strains, locus YLR342W, strain FKS1 (second series), stronger effect = lower value 1.03 | S. cerevisiae deletion strains, locus YLR342W, strain FKS1, stronger effect = lower value 0.999 | S. cerevisiae deletion strains, locus YLR357W, strain rsc2, stronger effect = lower value 0.984 | S. cerevisiae deletion strains, locus YLR370C, strain arc18, stronger effect = lower value 1.02 | S. cerevisiae deletion strains, locus YLR371W, strain rom2, stronger effect = lower value 0.989 | S. cerevisiae deletion strains, locus YLR384C, strain iki3, stronger effect = lower value 1 | S. cerevisiae deletion strains, locus YLR418C, strain cdc73, stronger effect = lower value 0.997 | S. cerevisiae deletion strains, locus YML016C, strain PPZ1, stronger effect = lower value 1 | S. cerevisiae deletion strains, locus YML032C, strain rad52, stronger effect = lower value 1.01 | S. cerevisiae deletion strains, locus YML120C, strain ndi1, stronger effect = lower value 0.991 | S. cerevisiae deletion strains, locus YML124C, strain tub3, stronger effect = lower value 0.991 | S. cerevisiae deletion strains, locus YMR058W, strain fet3, stronger effect = lower value 1 | S. cerevisiae deletion strains, locus YMR078C, strain ctf18, stronger effect = lower value 0.998 | S. cerevisiae deletion strains, locus YMR125W, strain sto1, stronger effect = lower value 0.982 | S. cerevisiae deletion strains, locus YMR129W, stronger effect = lower value 0.98 | S. cerevisiae deletion strains, locus YMR205C, strain PFK2, stronger effect = lower value 0.981 | S. cerevisiae deletion strains, locus YMR223W, strain ubp8, stronger effect = lower value 0.997 | S. cerevisiae deletion strains, locus YMR231W, strain pep5, stronger effect = lower value 1 | S. cerevisiae deletion strains, locus YMR307W, strain GAS1, stronger effect = lower value 1.06 | S. cerevisiae deletion strains, locus YNL067W, strain RPL9B, stronger effect = lower value 1.04 | S. cerevisiae deletion strains, locus YNL071W, strain lat1, stronger effect = lower value 1 | S. cerevisiae deletion strains, locus YNL153C, strain GIM3, stronger effect = lower value 1.05 | S. cerevisiae deletion strains, locus YNL183C, strain NPR1, stronger effect = lower value 0.968 | S. cerevisiae deletion strains, locus YNL209W, strain ssb2, stronger effect = lower value 1 | S. cerevisiae deletion strains, locus YNL233W, strain BNI4, stronger effect = lower value 1.04 | S. cerevisiae deletion strains, locus YNL248C, strain rpa49, stronger effect = lower value 0.998 | S. cerevisiae deletion strains, locus YNL250W, strain rad50, stronger effect = lower value 0.992 | S. cerevisiae deletion strains, locus YNL271C, strain bni1, stronger effect = lower value 1.01 | S. cerevisiae deletion strains, locus YNL298W, strain CLA4, stronger effect = lower value 1 | S. cerevisiae deletion strains, locus YNL307C, strain MCK1, stronger effect = lower value 0.994 | S. cerevisiae deletion strains, locus YNL322C, strain KRE1 (second series), stronger effect = lower value 1 | S. cerevisiae deletion strains, locus YNL322C, strain KRE1, stronger effect = lower value 1.01 | S. cerevisiae deletion strains, locus YNR049C, strain mso1, stronger effect = lower value 0.999 | S. cerevisiae deletion strains, locus YNR052C, strain pop2, stronger effect = lower value 0.997 | S. cerevisiae deletion strains, locus YOL012C, strain htz1 1.41 | S. cerevisiae deletion strains, locus YOL147C, strain pex11, stronger effect = lower value 1 | S. cerevisiae deletion strains, locus YOR001W, strain rrp6, stronger effect = lower value 1 | S. cerevisiae deletion strains, locus YOR061W, strain CKA2, stronger effect = lower value 1.01 | S. cerevisiae deletion strains, locus YOR069W, strain VPS5, stronger effect = lower value 1.01 | S. cerevisiae deletion strains, locus YOR070C, strain gyp1, stronger effect = lower value 1 | S. cerevisiae deletion strains, locus YOR080W, strain dia2, stronger effect = lower value 0.998 | S. cerevisiae deletion strains, locus YOR083W, strain WHI5, stronger effect = lower value 0.991 | S. cerevisiae deletion strains, locus YOR106W, strain vam3, stronger effect = lower value 1.04 | S. cerevisiae deletion strains, locus YOR136W, strain idh2, stronger effect = lower value 0.997 | S. cerevisiae deletion strains, locus YOR144C, strain elg1, stronger effect = lower value 0.99 | S. cerevisiae deletion strains, locus YOR184W, strain ser1, stronger effect = lower value 0.978 | S. cerevisiae deletion strains, locus YOR231W, strain MKK1, stronger effect = lower value 1.06 | S. cerevisiae deletion strains, locus YOR265W, strain rbl2, stronger effect = lower value 0.99 | S. cerevisiae deletion strains, locus YOR270C, strain vph1, stronger effect = lower value 1.02 | S. cerevisiae deletion strains, locus YOR290C, strain snf2, stronger effect = lower value 0.993 | S. cerevisiae deletion strains, locus YOR316C, strain cot1, stronger effect = lower value 0.992 | S. cerevisiae deletion strains, locus YPL051W, strain arl3, stronger effect = lower value 1.01 | S. cerevisiae deletion strains, locus YPL055C, strain LGE1, stronger effect = lower value 1.06 | S. cerevisiae deletion strains, locus YPL078C, strain atp4, stronger effect = lower value 1.01 | S. cerevisiae deletion strains, locus YPL106C, strain sse1, stronger effect = lower value 0.983 | S. cerevisiae deletion strains, locus YPL240C, strain hsp82, stronger effect = lower value 0.997 | S. cerevisiae deletion strains, locus YPL256C, strain CLN2, stronger effect = lower value 1.02 | S. cerevisiae deletion strains, locus YPR119W, strain clb2, stronger effect = lower value 0.99 | S. cerevisiae deletion strains, locus YPR141C, strain kar3, stronger effect = lower value 0.994 | S. cerevisiae deletion strains, locus YPR163C, strain tif3, stronger effect = lower value 0.99 | S. cerevisiae deletion strains, locus YPR167C, strain met16, stronger effect = lower value 0.989 | S. cerevisiae deletion strains, strain wtn01, stronger effect = lower value 1.03 | S. cerevisiae strains, strain wild type, stronger effect = lower value 1.01
